In PubChem BioAssay:

tested on: Lefty1; assay: Lefty1 protein binding to printed compounds – biochemical, small-molecule microarray, 635/667 nm fluorescence, primary screen (AID 1139); details: fluorescence 635/667, higher = more signal

SMILES | composite z-score
C=CCc1cccc([C@@H]2[C@@H](C)CC[C@H]3C(=O)N4[C@H](c5cccc(CC=C)c5)[C@@H](C)CC[C@H]4C(=O)N23)c1 | 0.644
CCCCCCc1nc(C2CC2)c(C)c2c1[Si](C(C)C)(C(C)C)OC2 | -0.238
CC(C)(C)OC(=O)CC[C@]1(C(=O)NCCN2CCOCC2)N=C(c2ccc(OCCCO)cc2)O[C@H]1c1ccccc1CN=[N+]=[N-] | -0.697
CCOC(=O)C[C@H]1[C@H](OC(=O)c2ccccc2-c2ccccc2)[C@@H](NC(=O)c2ccc(-c3ccccc3)cc2)c2cc(OCCCO)ccc2N1C(=O)Cc1ccc(OC)cc1 | 0.566
C=CCN1C(=O)[C@@]2(Cc3ccccc3)N=C(c3ccc(OCCCO)cc3)O[C@H]2c2ccccc21 | 0.398
C=CCC(OC(C)=O)[C@@H]1[C@@H](N(Cc2cc3ccccc3o2)C(=O)c2ccc(C)cc2)c2cc(OCCCO)ccc2N1C(=O)c1ccc2ccccc2n1 (stereo partly specified) | -0.114
C=C(C(=O)CC[C@H](OC(=O)c1ccccc1-c1ccccc1C(=O)O)c1ccc(CO)o1)C(C)C | 1.04
O=C(CS)NCCCCCNC(=O)[C@H]1C[C@H]2C(=O)N3CCC[C@H]3C(=O)N2[C@H]1c1ccc(O)cc1 | -0.0421
N#Cc1ccc(NN2C(C(O)CCc3ccccc3)C=CC3C(=O)N(c4ccccc4)C(=O)C32)cc1 (stereo unspecified) | -0.85
O=[N+]([O-])c1ccc(C[n+]2ccc3ccc(O)cc3c2)o1 | 0.392
Cc1ccc(S[C@]2(C(=O)NC(C)C)CC(=O)N(Cc3cc(C(F)(F)F)cc(C(F)(F)F)c3)[C@@H]2c2ccc(CO)cc2I)cc1 | -0.919
COC(=O)[C@@]1(Cc2ccccc2N=[N+]=[N-])N=C(c2ccc(OCCCO)cc2)O[C@H]1c1ccccc1CN=[N+]=[N-] | -0.213
O=C(NCc1ccccc1)c1ccc(Br)cc1[N+](=O)[O-] | 0.505
C=C(COC)/C(=C/C[C@H](OC(C)=O)c1ccc(OCCO)cc1)c1cnc2ccccc2c1 | 1.27
COc1cc2c(cc1OC)CN(C(=O)[C@H]1[C@@H]3C(=O)O[C@@H](c4ccccc4)[C@@H](c4ccccc4)N3[C@@H](c3ccccc3OCCO)[C@]13C(=O)Nc1ccc(C#CC4(O)CCCCCC4)cc13)CC2 | 0.971
COCCOC(=O)N1C(=O)[C@@]2(c3cc(C#CCCO)ccc31)[C@H](c1ccc(O)cc1)N1[C@H](c3ccccc3)[C@H](c3ccccc3)OC(=O)[C@H]1[C@@H]2C(=O)Nc1nc2ccccc2s1 | 1.22
CC[C@H]1C2=C3C(CC[C@H]4C(OC)OC[C@](C)([C@@H]34)N(C(=O)OC(C)(C)C)C2)C(CO)C1CO (stereo partly specified) | -0.181
CN(C)C(=O)[C@@]1(Cc2ccccc2N=[N+]=[N-])N=C(c2ccc(OCCCO)cc2)O[C@H]1c1ccccc1CN=[N+]=[N-] | 0.633

SMILES | composite z-score
CC(C)[C@H]1NC(=O)[C@@]23C(=O)N[C@@H](Cc4ccccc4)C2[C@H](C)[C@@]2(C)O[C@H]2C3/C=C/C/C=C\CNC(=O)[C@H](C)NC1=O (stereo partly specified) | -0.62
O=C1c2ccccc2[C@](Cc2ccccc2I)(C(=O)NCc2ccccc2)[C@H](c2ccc(CO)cc2)N1Cc1ccccc1C(F)(F)F | -1.22
O=C1c2ccccc2[C@](Cc2ccccc2I)(C(=O)NCC(F)(F)F)[C@H](c2ccc(CO)cc2)N1Cc1ccccc1C(F)(F)F | 0.108
CCC1=C2CN(Cc3ccccc3Br)[C@@H]([C@@H](O)Cc3ccccc3)C2C=CCC1 (stereo partly specified) | 1.25
C=CCc1cccc([C@H]2N[C@H](C(=O)O)CC[C@@H]2C)c1 | 0.825
COC(=O)C1=CC(c2ccc(CO)cc2)=CC(c2cccs2)N(Cc2cccc(OC(F)(F)F)c2)C=C1C(=O)OC (stereo unspecified) | 0.0703
C=C(CCCC)C(=O)CC[C@@H](OC(=O)c1cccnc1)c1cccc(OCCO)c1 | 0.779
CO[C@H]1COC(=O)[C@H](Cc2ccccc2)NC(=O)CC=C[C@@H](C)[C@H](OC)COC(=O)CC=C[C@@H]1C | 0.492
COCCOC(=O)N1C(=O)[C@@]2(c3cc(C#CCC(C(=O)OC)C(=O)OC)ccc31)[C@H](C(=O)N1CCN(c3ncccn3)CC1)[C@H]1C(=O)O[C@H](c3ccccc3)[C@H](c3ccccc3)N1[C@@H]2c1ccc(O)cc1 | 0.72
CCCC=C(CCC)[C@@H](NS(=O)(=O)c1cccc(C(F)(F)F)c1)c1ccc(C(=O)OC)cc1 | 0.0304
NC(=O)[C@H]1[C@@H]2C(=O)O[C@@H](c3ccccc3)[C@@H](c3ccccc3)N2[C@@H](c2ccc(O)cc2)[C@]12C(=O)Nc1ccc(C#CCCO)cc12 | -0.997
O=C(O)[C@@H]1Cc2c([nH]c3ccccc23)[C@@H](c2ccccc2)N1 | 0.244
COc1cc2c(cc1OC)CN(C(=O)[C@@H]1[C@H]3C(=O)O[C@H](c4ccccc4)[C@H](c4ccccc4)N3[C@H](c3ccccc3OCCO)[C@@]13C(=O)Nc1ccccc13)CC2 | 0.0595
CCCC=C(CCC)[C@@H](NS(=O)(=O)c1ccc(-c2ccccc2)cc1)c1ccc(C(=O)OC)cc1 | -0.707
O=C/C=C/c1ccccc1Cl | -0.239
[N-]=[N+]=NCc1ccccc1[C@H]1OC(c2ccc(OCCCO)cc2)=N[C@@]1(Cc1ccccc1N=[N+]=[N-])C(=O)NCc1ccccc1 | 0.0912
O=C1c2ccccc2[C@](Cc2ccccc2I)(C(=O)O)[C@H](c2ccc(CO)cc2)N1C1CCCCC1 | 0.4
C=CCC(OC(C)=O)[C@@H]1[C@@H](N(Cc2cc3ccccc3o2)C(=O)Cc2ccc(F)cc2)c2cc(OCCCO)ccc2N1C(=O)c1ccc(-c2ccccc2)cc1 (stereo partly specified) | -0.234
